We go through 91 compounds from PubChem BioAssay AID1347404 (Pan Lab, Icahn School of Medicine at Mount Sinai, 2020).

Hit rate of the full screen: of about 140,000 compounds, about 860 (0.61%) were called active. The sample holds actives, similar compounds and a random draw of the others, so the mix is not that of the screen. Rule as the data show it: active = inhibition above about 25%; inactive = the rest.

For the experiment, the target named is E3 ubiquitin-protein ligase RBX1 (Homo sapiens) + Cullin-1 (Homo sapiens) (UniProt P62877+Q13616). The experiment in a line: blocks human RBX1-Cullin-1 di-ubiquitin formation (AID 1347404). To be noted: in vitro K48 di-Ub FRET, acceptor:donor ratio, 45 min; at 10 µM; stronger effect = higher value.
Chain of E3 ubiquitin-protein ligase RBX1 (Homo sapiens) + Cullin-1 (Homo sapiens) (P62877 whole entry, looked up): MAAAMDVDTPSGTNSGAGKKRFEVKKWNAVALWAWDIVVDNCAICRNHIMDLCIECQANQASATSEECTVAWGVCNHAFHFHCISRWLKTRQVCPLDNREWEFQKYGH
Chain of E3 ubiquitin-protein ligase RBX1 (Homo sapiens) + Cullin-1 (Homo sapiens) (Q13616 whole entry, looked up): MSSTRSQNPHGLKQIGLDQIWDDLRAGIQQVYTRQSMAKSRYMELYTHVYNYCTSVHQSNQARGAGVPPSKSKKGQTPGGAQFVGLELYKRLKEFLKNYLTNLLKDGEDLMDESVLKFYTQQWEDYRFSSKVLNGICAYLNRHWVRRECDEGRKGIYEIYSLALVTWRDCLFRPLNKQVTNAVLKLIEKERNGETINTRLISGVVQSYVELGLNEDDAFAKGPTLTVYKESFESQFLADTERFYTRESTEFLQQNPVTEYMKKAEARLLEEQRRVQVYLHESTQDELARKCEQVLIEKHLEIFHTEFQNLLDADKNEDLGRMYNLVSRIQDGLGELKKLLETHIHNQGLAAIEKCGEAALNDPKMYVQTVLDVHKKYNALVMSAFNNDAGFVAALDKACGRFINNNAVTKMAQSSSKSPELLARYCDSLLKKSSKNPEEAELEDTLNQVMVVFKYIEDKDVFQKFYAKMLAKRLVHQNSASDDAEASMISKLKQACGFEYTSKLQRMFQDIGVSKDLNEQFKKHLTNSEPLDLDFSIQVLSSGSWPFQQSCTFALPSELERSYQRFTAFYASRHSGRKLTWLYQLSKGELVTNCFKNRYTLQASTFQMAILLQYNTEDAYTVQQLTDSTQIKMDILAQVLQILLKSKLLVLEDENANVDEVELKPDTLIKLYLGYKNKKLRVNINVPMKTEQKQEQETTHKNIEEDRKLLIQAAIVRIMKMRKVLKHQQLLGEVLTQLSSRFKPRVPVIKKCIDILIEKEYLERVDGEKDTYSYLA
As a reminder, the inhibition is the relative decrease from the control value, in per cent. With `CC(=O)c1ccc(NC(=O)CCCC(=O)OCC(=O)c2ccc(-c3ccccc3)cc2)cc1`, the inhibition was -6.85% (inactive).

Take `O=C(CSc1nc2scc(-c3ccccc3)c2c(=O)n1-c1ccccc1)c1ccccc1F`: the inhibition was 8.07% (inactive).

As to `Nc1ccc([N+](=O)[O-])cc1OCc1ccccc1`, the inhibition is 6.18% (inactive).

On to `O=C(OCc1ccccc1)c1ccc(O)c(O)c1`, for which the inhibition was 43% (active).

For the compound `O=C(CC1C(=O)NCCN1CCc1ccccc1)NCCCn1ncc2ccccc21` (stereo unspecified), the inhibition was 0.369% (inactive).

In the case of `O=C1SC(=Nc2ccccc2)N=C1Cc1cccc(OC(=O)c2ccccc2)c1`, the inhibition is 2.05% (inactive).

`Cc1c(/C=N/NC(=O)CSc2nc3ccccc3s2)c2ccccc2n1C`: the inhibition was 5.36% (inactive).

For the compound `Cc1nc2ccccc2n1/N=C/c1ccccc1`, the inhibition is 3.45% (inactive).

Take `CC(Oc1ccc(F)cc1)C(=O)NC(C)c1ccccc1` (stereo unspecified): the inhibition was -5.33% (inactive).

Consider `COc1ccc(-c2n[nH]c(=O)c3ccccc23)cc1`, for which the inhibition was 0.605% (inactive).

Take `Cc1ccc(NC(=O)c2c(N)sc3c2CCC3)c(C)c1`: the inhibition is 43.1% (active).

For the compound `O=C1C2CCCN2C(=O)N1CCCCN1CCN(c2cccc(C(F)(F)F)c2)CC1` (stereo unspecified), the inhibition is -6.27% (inactive).

As for `Cc1noc(C)c1C(=O)CCCCCCCCCCCCCCC(=O)O`, the inhibition was -8.93% (inactive).

Regarding `CCOC(=O)C1=C(C)N=c2s/c(=C\c3ccc(N(CC)CC)cc3O)c(=O)n2C1c1ccc(Br)cc1` (stereo unspecified), the inhibition was 49.4% (active).

Turning to `Cc1cc(Oc2cc(-n3[nH]c(=O)c4ccccc4c3=O)nc(-c3ccccc3)n2)cc(C)c1Cl`, the inhibition was 7.28% (inactive).

As for `O=C(c1ccc2c(c1)C1C=CCC1C(c1ccccc1)N2)N1CCOCC1` (stereo unspecified), the inhibition is -11.2% (inactive).

On to `Cc1ccccc1Cn1cc(C(=O)N2CCN(C3CCCC3)CC2)nn1`, for which the inhibition was 14.7% (inactive).

Turning to `C=CCn1c(SCC(=O)c2ccccc2)nc2ccccc2c1=O`, the inhibition is 2.49% (inactive).

As to `CCN1C(=O)C(=Cc2ccc(-c3ccccc3)o2)C(=O)N(CC)C1=S`, the inhibition was -2.58% (inactive).

In the case of `Nc1c(C(=O)Nc2ccc(F)c(Cl)c2)sc2nc(-c3ccc(F)cc3)ccc12`, the inhibition is -0.694% (inactive).

Regarding `CCC(C1=NN2C(=N)/C(=C\c3ccc(OC(=O)c4ccco4)cc3)C(=O)N=C2S1)c1ccccc1` (stereo unspecified), the inhibition was -6.1% (inactive).

`Cc1ccc(CCC(=O)NCc2ccc(Cl)cc2)cc1`: the inhibition was -2.97% (inactive).

As to `O=C(c1nn2c(C(F)(F)F)c3c(nc2c1Cl)-c1ccccc1CC3)N1CCN(c2ccc(F)cc2)CC1`, the inhibition was -4.56% (inactive).

For the compound `C/C(=N\O)c1sc2nc3ccccc3n2c1C`, the inhibition was 26.5% (active).

For the compound `CC(C)C1=NN2C(=N)/C(=C/c3cccc(OCc4ccc(F)cc4)c3)C(=O)N=C2S1`, the inhibition was -4.78% (inactive).

As to `COc1cc(/C=C(/C)[N+](=O)[O-])c2c(c1Br)CCCO2`, the inhibition was -18% (inactive).

Regarding `COC(=O)c1cccc(COC(=O)c2ccc(NC(C)=O)cc2)c1`, the inhibition is 1.6% (inactive).

For `OCc1ccc(-c2cc(Cl)cc(Cl)c2)o1`, the inhibition is -5.33% (inactive).

As to `O=C(O)c1ccccc1C(=O)Nc1ccc(-c2cn3ccsc3n2)cc1`, the inhibition was 10.3% (inactive).

As to `Nc1nc2c(ncn2S(=O)(=O)c2ccc(C(=O)O)cc2)c(=O)[nH]1`, the inhibition was 7.51% (inactive).

With `CCC(C)C(=O)Nc1ccc(I)cc1` (stereo unspecified), the inhibition was 3.94% (inactive).

As for `C#CCOc1ccc(/C=C2\SC(=S)N(c3cccc(C(=O)O)c3)C2=O)cc1OC`, the inhibition was -1.21% (inactive).

Regarding `N#Cc1cccc(-c2cccc(-c3ccn[nH]3)c2)c1`, the inhibition was 2.7% (inactive).

In the case of `CCN=C1CC=C(Br)C=C(C(=O)/C=C/c2ccccc2OC)C1=O`, the inhibition is 101% (active).

Consider `Cc1scc(Cc2csc(C)c2C)c1C`, for which the inhibition is -4.02% (inactive).

For `COCC(=O)N1CCCC(C(=O)c2cccc(C(F)(F)F)c2)C1` (stereo unspecified), the inhibition was 11% (inactive).

On to `Cc1ccc(C2=NC(=O)OC2(C)C)c(C)c1`, for which the inhibition is 2.99% (inactive).

As to `CCCCCOc1cccc(OCC(=O)Nc2cccc(OC)c2)c1`, the inhibition was 0.894% (inactive).

Consider `CCOc1ccc(/C=C2\C(=O)NN(c3ccc(Cl)c(Cl)c3)C2=O)cc1OCC`, for which the inhibition is 1.02% (inactive).

As for `Cc1ccc(-c2c3nnc4ccccc4c3nc3sc4c(=O)[nH]c(C)nc4c23)cc1`, the inhibition was 6.93% (inactive).

Consider `Cc1c(CN2CCc3[nH]nc(-c4cccc(F)c4)c3C2)cnn1C`, for which the inhibition was 8.08% (inactive).

Take `O=C(C[n+]1c2ccccc2n2nc3c(cc21)c1cccc2cccc3c21)Nc1nc2ccccc2[nH]1`: the inhibition is 93.1% (active).

Regarding `Cc1cc(O)c(C(=O)C2=CSc3nnc(-c4ccccc4)n3N=C2)cc1Cl`, the inhibition is 2.34% (inactive).

In the case of `CN(C)S(=O)(=O)N1CCC(C(=O)Nc2ccc(Cl)c(C(F)(F)F)c2)CC1`, the inhibition was 6.61% (inactive).

Regarding `Cc1[nH]c2ccccc2c1C(c1cccnc1)N1CCN(c2ccc(F)cc2)CC1` (stereo unspecified), the inhibition is 2.08% (inactive).

`O=C(/C=C/c1ccc([N+](=O)[O-])o1)c1ccco1`: the inhibition was -10.2% (inactive).

Take `CCOc1cc(/C=C2/SC(=O)N(C(C)C)C2=O)ccc1O`: the inhibition is -0.43% (inactive).

As to `CCOC(=O)C1=C(C)N=c2s/c(=C\c3cc(C)n(-c4ccc(Br)cc4)c3C)c(=O)n2C1c1ccccc1Cl` (stereo unspecified), the inhibition was -10.4% (inactive).

For the compound `CC(C(=O)O)N1C(=O)/C(=C/c2ccc(N(C)C)cc2)SC1=S` (stereo unspecified), the inhibition was 52.9% (active).

In the case of `CCCCc1nnc(SCC2=Nc3ccc(F)cc3C(=O)C2)n1C`, the inhibition is -6.52% (inactive).

Regarding `C=CCC(=O)N1CCC(C2CCN(Cc3cccnc3)CC2)C1` (stereo unspecified), the inhibition is 0.333% (inactive).

`CCNC(=O)N1CCNC(=O)C1CC(=O)N1CCN(c2ccc(OC)cc2)CC1` (stereo unspecified): the inhibition is 16.6% (inactive).

Turning to `Clc1cccc(N2N=C(c3cccs3)CC2c2ccccc2)c1` (stereo unspecified), the inhibition was -9.66% (inactive).

Turning to `Clc1ccc(-c2csc(NN=C3c4ccccc4-c4ccccc43)n2)cc1`, the inhibition is -3.38% (inactive).

As for `O=C(NCN1CCN(CNC(=O)c2cccnc2)CC1)c1cccnc1`, the inhibition was -0.31% (inactive).

For the compound `CCCNC(=O)c1nnn(-c2ccc(C)cc2)c1C`, the inhibition is 2.76% (inactive).

As for `Cc1cccc(C(=O)Nc2ccc(C)cc2C)c1`, the inhibition was -1.04% (inactive).

With `Clc1ccc(-c2cc3ccccc3o2)cc1`, the inhibition was -1.45% (inactive).

With `N#Cc1ccc(-c2nc3cc(C#N)c(C#N)cc3nc2-c2ccccc2)cc1C#N`, the inhibition is 0.0365% (inactive).

Take `Cc1ccc(OC(=O)c2ccc(Br)cc2Br)c(C)c1`: the inhibition is 5.25% (inactive).

For `COc1ccc(-c2cc(-c3ccc(C)cc3)nc3sc(C(=O)Nc4ccc(C)cc4C)c(N)c23)cc1OC`, the inhibition is 7.9% (inactive).

Regarding `Cc1ccc(N2C(=O)c3ccccc3NC2c2ccc(OCc3ccccc3)cc2)cc1` (stereo unspecified), the inhibition was 8.59% (inactive).

Take `COc1cc(C(=O)O)ccc1OC(=O)C1CCCCC1`: the inhibition was 2.41% (inactive).

On to `Clc1ccc(C2=CSC3=Nc4cccc5cccc(c45)N23)cc1`, for which the inhibition was 86.8% (active).

For `C=CCN1C(=O)N=C(Cc2ccc(-c3cccc(F)c3)o2)C1=O`, the inhibition is 2% (inactive).

On to `Clc1ccccc1CSc1nncn2c1cc1occc12`, for which the inhibition is 6.61% (inactive).

For `CCOC(=O)C1=c2s/c(=C/c3ccc(Cl)cc3)c(=O)n2C(=N)C(C(=O)OC)C1c1ccc(Cl)cc1` (stereo unspecified), the inhibition was -2.16% (inactive).

Take `CN1CCC2(CC1)CC(=O)NC2=O`: the inhibition was -1.86% (inactive).

Turning to `O=C(NNc1cc(N2CCCC2)nc(N2CCCC2)n1)c1ccccc1`, the inhibition was 31.7% (active).

In the case of `O=C(NC1CCCN(CCc2ccccc2)C1)c1cccc(N2CCOCC2)c1` (stereo unspecified), the inhibition is 5.73% (inactive).

On to `CCn1cc(/C=C2\SC(=O)N(CC(=O)Nc3cccc(C)c3)C2=O)c2ccccc21`, for which the inhibition is 0.178% (inactive).

For the compound `Cc1cc2nc(N3CCC(C(=O)NC45CC6CC(CC(C6)C4)C5)CC3)nc(C)c2cc1C`, the inhibition is 17.1% (inactive).

`CN(C)/C=C/c1c(C#N)c(=O)oc2ccccc12`: the inhibition is 9.69% (inactive).

As to `CC1=Nc2nnnn2C(c2ccc(Br)cc2)C1C(=O)Nc1ccccc1` (stereo unspecified), the inhibition is 0.6% (inactive).

With `COc1cc(C(=O)N/N=C(/C)c2cccnc2)cc(OC)c1OC`, the inhibition is -15.1% (inactive).

For the compound `Cc1ccc(OCc2ccc(C(=O)N/N=C/c3sccc3C)cc2)cc1C`, the inhibition is -9.15% (inactive).

Turning to `Cc1cc(/C=C2\C(=O)NC(=S)N(c3ccc(Cl)cc3)C2=O)c(C)n1-c1ccccc1`, the inhibition is 1.69% (inactive).

In the case of `O=C(NC(=S)N1CCCC1)c1ccc(Br)o1`, the inhibition was 4.57% (inactive).

On to `COc1ccc(/C=C/C(=O)c2cc3ccccc3oc2=O)c(OC)c1`, for which the inhibition is -5.94% (inactive).

For `CNCC#CCOc1ccccc1C(C)(C)C`, the inhibition was -2.15% (inactive).

Consider `CCCCCCCCCCCCOc1c(OC)cc(C(=O)O)cc1OC`, for which the inhibition is 26.5% (active).

`O=C(O)CSCC(=O)Nc1nccs1`: the inhibition was -17.6% (inactive).

Turning to `c1ccc2c(Sc3ncnc4sc5c(c34)CCCC5)c[nH]c2c1`, the inhibition was 0.643% (inactive).

As to `COC(=O)c1ccc2c(c1)C1C=CCC1C(c1cccc([N+](=O)[O-])c1)N2` (stereo unspecified), the inhibition is 5.03% (inactive).

In the case of `O=C(O)c1cc(-c2ccc(CC3=NC(=S)N(c4ccc(Cl)cc4)C3=O)o2)ccc1Cl`, the inhibition was 101% (active).

As to `COc1ccc(F)c(-c2nc(CN(C)Cc3nonc3C)c(C)o2)c1`, the inhibition is 3.31% (inactive).

In the case of `CN1CCC(N2CCCC2C(=O)Nc2ccc(-c3cccc(F)c3)cc2)CC1` (stereo unspecified), the inhibition was -3.33% (inactive).

In the case of `CCc1ccc(-c2cc(C(F)(F)F)n3nc(C(=O)N(C)Cc4cnn(C)c4C)cc3n2)s1`, the inhibition was -10.3% (inactive).

Consider `CCCc1sc(-n2c(C)cc(/C=C3/C(=O)NC(=S)N(C)C3=O)c2C)c(C#N)c1C`, for which the inhibition is 76.1% (active).

Regarding `Cc1ccc(N=C/C=C/c2ccc([N+](=O)[O-])cc2)cc1`, the inhibition was 6.74% (inactive).

For the compound `COc1cccc(-c2nn3c(-c4cccc(C(F)(F)F)c4)nnc3s2)c1`, the inhibition is -4.15% (inactive).
